EBNA-1 inhibitor – blocks EBNA-1 binding to DNA. EBNA-1 DNA binding, fluorescence polarization. inhibition, % at 14.8 µM. 300,000 compounds, 0.34% hits. AID 1950; in the data active means inhibition above about 28%
GSTO1 counter – counter-screen for RBBP9 inhibitors: inhibitors of human GSTO1. P78417. inhibition, % at 5.96 µM. 300,000 compounds, 1.1% hits. recombinant GSTO1, activity-based probe fluorescence polarization;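 active means inhibition above the campaign mean inhibition plus 3 SD, cut at about 35% in these data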;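 further: 0% = GSTO1-1 with DMSO and 100% = wells lacking GSTO1-1 enzyme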
ZTA DNA inh – counter-screen for EBNA-1 inhibitors: inhibitors of Epstein-Barr virus ZTA. inhibition, % at 11 µM. P03206. ZTA-DNA binding, fluorescence polarization. 320,000 compounds, 0.15% hits. AID 2234; in the data active means inhibition above about 33%
PAD4 FP inh – inhibitors of human PAD4; inhibition, % at 6.36 µM; Q9UM07; AID 485272; 330,000 compounds, 0.41% hits; recombinant PAD4, RCA probe fluorescence polarization;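 active means percent inhibition above a cutoff equal to the mean of all tested compounds plus 3 SD, cut at about 15% in these data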;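 further: 0% = PAD4 with RCA probe and DMSO and 100% = probe without PAD4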
LYPLA2 inh – LYPLA2 (human) inhibition in PME1 counter-screen | inhibition, % at 5.9 µM | O95372 | 320,000 compounds, 0.38% hits | recombinant LYPLA2, FP-Rh probe fluorescence polarization | AID 2177;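 active means inhibition above the screen-wide mean plus 3 SD, limit set per campaign, cut at about 26% in these data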;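 further: 0% = LYPLA2 with DMSO and 100% = wells lacking LYPLA2 enzyme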
Target sequence (O95372 whole entry, looked up): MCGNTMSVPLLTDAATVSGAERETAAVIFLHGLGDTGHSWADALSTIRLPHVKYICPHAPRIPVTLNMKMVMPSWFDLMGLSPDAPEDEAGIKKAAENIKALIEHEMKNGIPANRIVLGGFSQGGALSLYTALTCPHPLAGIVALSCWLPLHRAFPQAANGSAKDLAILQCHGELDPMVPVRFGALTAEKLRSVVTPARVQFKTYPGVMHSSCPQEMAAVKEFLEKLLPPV
LYPLA1 inh – LYPLA1 (human) inhibition in PME1 counter-screen; O75608; recombinant LYPLA1, FP-Rh probe fluorescence polarization; inhibition, % at 5.9 µM; 320,000 compounds, 0.16% hits; AID 2174;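 active means inhibition above the mean of all tested compounds plus 3 SD, set per campaign, cut at about 14% in these data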;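 further: inhibitors block serine hydrolase probe labeling of LYPLA1 so polarization falls; 0% = enzyme with DMSO and 100% = wells lacking LYPLA1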
Target sequence (O75608 whole entry, looked up): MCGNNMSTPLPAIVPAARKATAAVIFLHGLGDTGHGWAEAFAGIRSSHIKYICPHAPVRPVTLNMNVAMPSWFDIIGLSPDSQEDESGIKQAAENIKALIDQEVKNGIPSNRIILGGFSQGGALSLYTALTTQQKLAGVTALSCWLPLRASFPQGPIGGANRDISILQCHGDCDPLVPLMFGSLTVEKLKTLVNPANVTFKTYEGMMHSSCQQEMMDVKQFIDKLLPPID
The depositor's hits bear a star; . = no result shown. Rows were chosen to be rich in hits. Some 1.7% of all compounds tested hit in one or more screens of this group.

SMILES | EBNA-1 inhibitor | GSTO1 counter | ZTA DNA inh | PAD4 FP inh | LYPLA2 inh | LYPLA1 inh
Cc1ccccc1NC(=O)CN1CCN(Cc2ccccc2)CC1 | -7 | 6 | -1 | 1 | -7 | -5
COc1cc(-n2nc(C)c3c2OC(N)=C(C#N)C3c2ccccc2)c(Cl)c(Br)c1O (stereo not drawn) | -2 | 21 | 7 | 26* | 5 | 4
Nc1ccc(O)cc1 | -10 | 98* | 23 | 52* | 9 | 7
Cc1cc2c(C)cc(=O)[nH]c2cc1NC(=O)CCl | 3 | 71* | -16 | -2 | 1 | -2
CC(C(=O)NCC1CCCCC1)N1CCN(S(=O)(=O)/C=C/c2ccccc2)CC1 (stereo not drawn) | 5 | 35* | 5 | -3 | 17 | 0
O=C(CCl)Nc1ccc(Oc2cnc3ccccc3n2)cc1 | 9 | 86* | 16 | 1 | 5 | 1
Cc1cc[n+](-c2nc3ccccc3nc2[N-]S(=O)(=O)c2ccccc2)cc1 | -14 | 4 | -6 | -6 | 1 | -1
O=C(OCc1cnc(Cl)s1)c1ccccc1Cl | -3 | -3 | 4 | -1 | 5 | 2
COc1cccc(OC)c1-c1nn2c(-c3cc(-c4ccccc4)n[nH]3)nnc2s1 | 60* | -28 | 165* | -3 | 12 | 0
O=C(CCCC1=NS(=O)(=O)c2ccccc2N1)OCc1ccc(Cl)cc1 | -7 | 8 | -20 | 2 | 3 | -4
Cc1ccc(CCNC(=O)Cn2ncc3c([nH]c4ccccc43)c2=O)cc1 | -6 | 13 | -17 | 0 | 4 | -4
C/C(=N\NC(=O)Cc1cc(=O)[nH][nH]1)c1cccc([N+](=O)[O-])c1 | 6 | 45* | -1 | -5 | 4 | 2
Cc1ccc2[nH]c3c(=O)n(CC(=O)NCc4ccco4)ncc3c2c1 | 6 | 36* | -1 | -1 | -14 | -11
O=C(NC(=S)Nc1ccc(N2CCOCC2)cc1)c1ccc(Cl)cc1 | 2 | 3 | 9 | 5 | 6 | -1
O=[N+]([O-])c1ccc(Sc2nc3ccccc3o2)c([N+](=O)[O-])c1 | -10 | 12 | 13 | 49* | 10 | 2
CCOC(=O)C1=C(C)NC2=C(C(=O)c3ccccc32)C1c1ccc([N+](=O)[O-])o1 (stereo not drawn) | -9 | 19 | -13 | 1 | 2 | -6
COC(=O)c1cc(OC)nc(OC)c1 | -5 | 1 | -3 | 3 | 3 | -4
COc1ccc(NC(=O)c2ccc([N+](=O)[O-])s2)c([N+](=O)[O-])c1 | -1 | 55* | 2 | -1 | -7 | -2
CCN1CCN(C(=O)Cn2nc(C)c3sc4ccccc4c3c2=O)CC1 | -4 | 6 | 12 | -1 | 7 | 2
Cc1nnc(NC(=O)CSc2nc3ccccc3o2)s1 | -1 | 37* | 1 | 3 | 2 | -3
CCOC(=O)C1=C(N)Oc2cc(O)ccc2C1c1ccc(Br)cc1 (stereo not drawn) | 4 | 2 | 1 | 6 | -2 | -4
CCOc1ccc(NC(=O)CCC(=O)NNC(=O)COc2ccc(C)cc2)cc1 | 19 | 3 | 26 | -5 | -1 | -3
C/C(=N\N=C(/N)SC1CC(=O)N(c2ccc(Cl)cc2)C1=O)c1cccs1 (stereo not drawn) | 13 | 36* | 3 | -2 | -2 | -5
CCOC(=O)Cc1nnc(NC(=O)CSc2nnc3c4ccccc4n(C)c3n2)s1 | -7 | 35* | -15 | -2 | -12 | -6
O=C1CC(c2ccccc2)CC(O)=C1C=NCCN1CCN(Cc2ccccc2)CC1 (stereo not drawn) | -1 | -8 | -10 | 2 | 0 | -2
SMILES | EBNA-1 inhibitor | GSTO1 counter | ZTA DNA inh | PAD4 FP inh | LYPLA2 inh | LYPLA1 inh
CCCOc1ccc(C(=O)Nc2ccc(S(=O)(=O)NC3=NCCCCC3)cc2)cc1 | -9 | -2 | -25 | 1 | 1 | -4
CCc1ccc(-c2ccc(SCC(=O)Nc3nnc(C)s3)nn2)cc1 | 7 | 36* | 7 | 0 | 2 | 0
COc1ccc(CC2=C(O)c3ccccc3C(=O)C2=O)cc1 | -1 | 12 | -2 | -4 | 1 | 0
O=C1C2C3C=CC(C3)C2C(=O)N1CNc1ccc(O)cc1 (stereo not drawn) | -3 | 93* | 32 | 33* | 24 | 11
CC(C)(C)N1CC23C=CC(C[C@@H]2C1=O)O3 (stereo partly drawn) | 5 | 6 | 16 | 0 | -2 | -3
CC1CCN(C(=O)CN2c3cccc4cccc(c34)S2(=O)=O)CC1 | . | . | 11 | -4 | 5 | 2
CCn1c2ccccc2c2cc(NC(=O)COC(=O)c3ccc(NC(=O)CC#N)cc3)ccc21 | 16 | 36* | 6 | -13 | -11 | -22
COc1ccc(/C(C)=N/OC/C(O)=C(\C#N)c2nc3ccccc3[nH]2)c(OC)c1 | 3 | 37* | -4 | 3 | 4 | -1
COc1ccc2cc(CO)n(C)c2c1 | . | . | 8 | -4 | -2 | -1
Cc1cccc(OC(C)C(=O)N2CCCN(C)CC2)c1C (stereo not drawn) | -3 | 2 | -8 | -4 | 6 | 0
CCCCCCn1c(SCC(=O)Nc2cc(C)on2)nc2ccccc2c1=O | -9 | 7 | -8 | 1 | 2 | -2
CCc1nnc(NC(=O)CSc2nc3cccnc3n2Cc2ccccc2)s1 | -6 | 36* | 20 | 0 | -6 | -1
COc1ccc(Cc2nnc(NC(=O)Cc3cccs3)s2)cc1OC | 3 | 37* | -5 | -6 | -8 | -3
O=C(CN1CCN(c2ccc(Cl)cc2)CC1)NCc1ccccc1 | 7 | 8 | 5 | 3 | 7 | 3
Cc1ccc(Oc2ccc(OCC(=O)NC(CC(C)C)C(=O)O)cc2)cc1 (stereo not drawn) | -4 | 38* | -8 | -2 | -2 | -3
OCCC1CN(Cc2ccc3cccc(F)c3n2)CCN1Cc1ccccc1 (stereo not drawn) | -3 | 2 | 8 | 0 | 0 | 0
CC1(C)CC(O)CC(C)(C)N1CC(O)COCCOc1ccc(Br)cc1 (stereo not drawn) | -2 | 35* | 3 | 2 | -7 | -2
Cc1ccc2c(c1)-c1ccccc1S(=O)(=O)N2 | 9 | 3 | 9 | 0 | -1 | -2
CC(NC(=O)CNC(=O)c1ccc2c(c1)OCO2)c1ccc(S(N)(=O)=O)cc1 (stereo not drawn) | . | . | -8 | 0 | 3 | 2
N#Cc1ccc(CSc2nnc(NC(=O)c3ccc4ncsc4c3)s2)cc1 | 37* | -5 | 6 | 1 | -9 | -2
O=C(O)c1cc(N/N=C/C(Cl)=C/c2ccccc2)ccc1Cl | -8 | 40* | 13 | 1 | 5 | 6
CC[C@]12c3[nH]c4ccc(OC)cc4c3CCN1C(=O)C(CC(=O)NCCCOC)C[C@@H]2C(=O)N1CCN(C(=O)C2CC2)CC1 (stereo partly drawn) | . | . | . | 6 | . | .

Compound activity as filed in PubChem.
